Experiment [1] in a line: NCI Yeast Anticancer Drug Screen. Data for the rad50 strain (AID 155).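 Note: 0% = growth of vehicle-only cultures of the same strain.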 Conditions: S. cerevisiae rad50 strain growth inhibition; at 50.0 µM; stronger effect = higher value. Summed up:
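Growth of the mutant yeast was measured after compound exposure and referenced to vehicle-treated cultures.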

Experiment [2] can be described thus: NCI Yeast Anticancer Drug Screen. Data for the mec2-1 strain (AID 157). The settings on record: S. cerevisiae mec2-1 strain, at 50.0 µM, stronger effect = higher value. In outline: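 Yeast mec2-1 mutant treated with compound. Readout: growth inhibition vs vehicle controls.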
A short description of experiment [3]: NCI Yeast Anticancer Drug Screen. Data for the sgs1 mgt1 strain (AID 161).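 Note: 0% = growth of cultures given vehicle only.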 Conditions: S. cerevisiae sgs1 mgt1 strain, at 50.0 µM, stronger effect = higher value. Summed up: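 Test agents were incubated with a DNA-repair-mutant yeast strain. Growth was then read and compared against vehicle-treated controls.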
Experiment [4] in a line: NCI Yeast Anticancer Drug Screen. Data for the cln2 rad14 strain (AID 165).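 Note: 0% = growth equal to vehicle treated cultures.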 Conditions: S. cerevisiae cln2 rad14 strain, at 50.0 µM, stronger effect = higher value. In outline:
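cln2 rad14 yeast strain; compound exposure; growth inhibition read vs vehicle controls.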

The nature of experiment [5]: NCI Yeast Anticancer Drug Screen. Data for the bub3 strain (AID 167). The settings on record: S. cerevisiae bub3 mutant strain, at 50.0 µM, stronger effect = higher value. In outline:
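Whole-cell yeast assay. The mutant strain was incubated with compounds, and growth inhibition was determined by comparison with vehicle-treated cells.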

Experiment [6] is described as follows: NCI Yeast Anticancer Drug Screen. Data for the mlh1 rad18 strain (AID 175). The settings on record: S. cerevisiae mlh1 rad18 strain growth inhibition; at 50.0 µM; stronger effect = higher value. In outline: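 Yeast w/ defined DNA-repair lesions; compound exposure; growth vs vehicle controls → % inhibition.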

Consider 21 molecules from PubChem BioAssay (NCI).

Compounds without any hit were thinned out: in the full panel of roughly 79,000, 15% have a hit. Values without a mark were called inactive. Calls of active or inactive are those of the source. Cut-off read from the data, not from the text of the source: active = growth inhibition above about 70%; inactive = the rest.

For `Cc1csc2sc3ccccc3[n+]12`, the growth inhibition is 5.75% in experiment [1]; -6.85% in experiment [2]; -0.5% in experiment [3]; -5.8% in experiment [4]; -11.9% in experiment [5]; -34.1% in experiment [6].

Regarding `O=[N+]([O-])c1ccc(/C=C/c2ccc(S(=O)(=O)F)cc2Cl)c(Cl)c1`, the growth inhibition was -13.2% in experiment [1]; -11.2% in experiment [2]; 0.75% in experiment [3]; -34.3% in experiment [4]; -6.7% in experiment [5]; -4.35% in experiment [6].

With `O=C1NC(=S)NC(=O)C1=Cc1ccccc1O`, the growth inhibition in experiment [1] is -2.15%; in experiment [2], -16.9%; in experiment [3], -12.3%; in experiment [4], -32.4%; in experiment [5], -1.45%; in experiment [6], -31.2%.

With `Cc1ccc(NN=O)nc1`, the growth inhibition was -13.9% in experiment [1]; 3.15% in experiment [2]; -3.9% in experiment [3]; 15.2% in experiment [4]; -10.6% in experiment [5]; -13.8% in experiment [6].

In the case of `O=[N+]([O-])OC(c1ccncc1)C(O[N+](=O)[O-])c1ccncc1` (stereo unspecified), the growth inhibition in experiment [1] was 7.7%; in experiment [2], -2.35%; in experiment [3], -6.25%; in experiment [4] it was 16.9%; in experiment [5] it was -5.3%; in experiment [6], 21.3%.

With `CN1CCC2(CC1)COCc1ccccc12`, the growth inhibition is -9.4% in experiment [1]; -5.55% in experiment [2]; -2.7% in experiment [3]; -19.1% in experiment [4]; 11.2% in experiment [5]; 4.8% in experiment [6].

On to `O=C(O)CCC(=O)CCl`, for which the growth inhibition was 7% in experiment [1]; 1.35% in experiment [2]; 1.2% in experiment [3]; -12.6% in experiment [4]; 0.9% in experiment [5]; 1% in experiment [6].

With `O=C=Nc1ccc(Br)cc1`, the growth inhibition was 25.6% in experiment [1]; 11.6% in experiment [2]; 15.8% in experiment [3]; -17.2% in experiment [4]; 23.9% in experiment [5]; 29.4% in experiment [6].

As for `CC(=O)[O-].CC(=O)[O-].O=C(N/N=C/c1cc(Cl)cc(Cl)c1O)c1ccncc1.[Ni+2]`, the growth inhibition in experiment [1] is -12.6%; in experiment [2] it was 18.4%; in experiment [3] it was 19.1%; in experiment [4], -22.2%; in experiment [5] it was -0.05%; in experiment [6], 16.9%.

Turning to `CC(=O)NC(CS)C(=O)[O-].CC(=O)NC(CS)C(=O)[O-].N.N.[Pt+4]` (stereo unspecified), the growth inhibition in experiment [1] is 7.85%; in experiment [2], -9.85%; in experiment [3] it was 15.2%; in experiment [4], -38.1%; in experiment [5], 14.4%; in experiment [6] it was 27.2%.

Take `CC1CN1C(=O)NCCCCCCNC(=O)N1CC1C` (stereo unspecified): the growth inhibition was -17.7% in experiment [1]; -0.2% in experiment [2]; -2.95% in experiment [3]; -38.7% in experiment [4]; -5.55% in experiment [5]; -28.6% in experiment [6].

With `O=CNC(CSC(c1ccccc1)c1ccccc1)C(=O)O` (stereo unspecified), the growth inhibition in experiment [1] was 0.25%; in experiment [2] it was -5.55%; in experiment [3], -10.9%; in experiment [4], -26.4%; in experiment [5], 20.2%; in experiment [6] it was 4.4%.

Consider `CCOP12(OCC)NC(=O)OC1(C(F)(F)F)c1ccccc1O2` (stereo unspecified), for which the growth inhibition in experiment [1] is -19.4%; in experiment [2], 3.9%; in experiment [3], -38%; in experiment [4], -7%; in experiment [5], -26.4%; in experiment [6], -36.4%.

Take `O=c1c2ccccc2nc(-c2ccccc2Cl)n1-c1nnc(C(F)(F)F)s1`: the growth inhibition in experiment [1] was -13.8%; in experiment [2], -13.1%; in experiment [3], 18.3%; in experiment [4] it was 6.15%; in experiment [5], -13.2%; in experiment [6] it was -6.5%.

Consider `CC(Cl)CN(CC(C)Cl)c1ccc2c(c1)Cc1cc([N+](=O)[O-])ccc1-2` (stereo unspecified), for which the growth inhibition is 10.3% in experiment [1]; 5.7% in experiment [2]; 33.7% in experiment [3]; 25.9% in experiment [4]; 4.5% in experiment [5]; 12.7% in experiment [6].

Take `ClCCN(CCCl)CC(Cl)COc1cccc2ccccc12` (stereo unspecified): the growth inhibition in experiment [1] is 12.2%; in experiment [2], 11.6%; in experiment [3], 31.5%; in experiment [4] it was -1.6%; in experiment [5], 25.2%; in experiment [6], 30.4%.

Consider `CCCCS(=O)CCC(N)P(=O)(O)O` (stereo unspecified), for which the growth inhibition in experiment [1] was -50.6%; in experiment [2] it was -54%; in experiment [3] it was -52.8%; in experiment [4], -9.9%; in experiment [5], 1%; in experiment [6], -38.2%.

`O=C1C(=C(O)c2ccccc2)C(=O)c2ccccc21`: the growth inhibition in experiment [1] is -3%; in experiment [2], 1.65%; in experiment [3] it was 1.65%; in experiment [4], -0.25%; in experiment [5] it was -1.8%; in experiment [6] it was 12.3%.

In the case of `COc1ccccc1CCN`, the growth inhibition in experiment [1] was -23.6%; in experiment [2], -5.9%; in experiment [3], -14.1%; in experiment [4], -14.3%; in experiment [5], -21.2%; in experiment [6], -29.3%.

With `Cn1nc2ccc3nccc(NCCNCCCl)c3c2n1`, the growth inhibition is 6.95% in experiment [1]; -30.8% in experiment [2]; -22.1% in experiment [3]; 2.7% in experiment [4]; -19.2% in experiment [5]; -20.8% in experiment [6].

In the case of `CC1C(C)(C)P(=O)(Oc2ccc3ccccc3c2)C1(C)C` (stereo unspecified), the growth inhibition in experiment [1] is 71.6% (active); in experiment [2] it was 55.3%; in experiment [3] it was 84% (active); in experiment [4], 80.7% (active); in experiment [5], 94.4% (active); in experiment [6] it was 56.6%.
